Results reported in the supplement of paper PMC10849652.
Of roughly 8,800 targets only a part is listed; those with a hit were picked by preference. About 0.5% of all pairs of compound and target were hits.

Tests used:
Assay in all cases: log2 fold change, soluble protein after heating vs DMSO (PISA); higher = thermal stabilisation; K562 lysate, 10 uM; active = over 0.2 and 3.5 SD of the protein, either way, in both replicates (recomputed)
[1] = compound: C1=CC=C(C=C1)[C@H](COC2=CC3=C(C=C2)NC(=O)N3)NC(=O)C4=CC=CN(C4=O)CC5=CC(=C(C=C5)F)F
Outline: (§1)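 Values give the log-two fold change in thermal stability against solvent controls, from duplicates. Crude K562 extract at 1 mg/mL protein, made by dounce homogenisation in PBS pH 7.4 with 1 mM MgCl2, was treated with 10 μM compound for 30 min. After 3 min heating across 48°C-58°C, aliquots were pooled, adjusted to 0.5% NP-40 at 4°C and centrifuged at 21,000xg for 90 min. The supernatant was measured by TMTpro 16plex LC-MS/MS with channel sums equalised.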

[2] = compound: CC1=C(SC2=C1C(=N[C@H](C3=NN=C(N32)C)CC(=O)N)C4=CC=C(C=C4)Cl)C
Outline: as §1

[3] = compound: CC1=C2C(=CC=C1)N=C(N(C2=O)C3=CC=CC=C3C)CN4C=NC5=C(N=CN=C54)N
Outline: as §1

[4] = compound: Cc1sc2c(c1C)C(c1ccc(Cl)cc1)=N[C@@H](CC(=O)OC(C)(C)C)c1nnc(C)n1-2
Outline: as §1

[5] = compound: c1ccc([C@@H]2C[C@H]2NC2CCNCC2)cc1
Outline: as §1

Measured: log2 fold change

CDKN1C (UniProt P49918)
inactive: [1] 0.035 | [2] -0.012 | [3] 0.185 | [4] 0.094 | [5] 0.025

CCDC186 (UniProt Q7Z3E2)
inactive: [1] 0.031 | [2] 0.085 | [3] 0.055 | [4] -0.016 | [5] 0.105

BCKDHB (UniProt P21953)
inactive: [1] 0.027 | [2] 0.023 | [3] 0.09 | [4] 0.074 | [5] 0.119

CARS isoform 3 (UniProt P49589)
Sequence of UniProt P49589 (P49589 whole entry, looked up): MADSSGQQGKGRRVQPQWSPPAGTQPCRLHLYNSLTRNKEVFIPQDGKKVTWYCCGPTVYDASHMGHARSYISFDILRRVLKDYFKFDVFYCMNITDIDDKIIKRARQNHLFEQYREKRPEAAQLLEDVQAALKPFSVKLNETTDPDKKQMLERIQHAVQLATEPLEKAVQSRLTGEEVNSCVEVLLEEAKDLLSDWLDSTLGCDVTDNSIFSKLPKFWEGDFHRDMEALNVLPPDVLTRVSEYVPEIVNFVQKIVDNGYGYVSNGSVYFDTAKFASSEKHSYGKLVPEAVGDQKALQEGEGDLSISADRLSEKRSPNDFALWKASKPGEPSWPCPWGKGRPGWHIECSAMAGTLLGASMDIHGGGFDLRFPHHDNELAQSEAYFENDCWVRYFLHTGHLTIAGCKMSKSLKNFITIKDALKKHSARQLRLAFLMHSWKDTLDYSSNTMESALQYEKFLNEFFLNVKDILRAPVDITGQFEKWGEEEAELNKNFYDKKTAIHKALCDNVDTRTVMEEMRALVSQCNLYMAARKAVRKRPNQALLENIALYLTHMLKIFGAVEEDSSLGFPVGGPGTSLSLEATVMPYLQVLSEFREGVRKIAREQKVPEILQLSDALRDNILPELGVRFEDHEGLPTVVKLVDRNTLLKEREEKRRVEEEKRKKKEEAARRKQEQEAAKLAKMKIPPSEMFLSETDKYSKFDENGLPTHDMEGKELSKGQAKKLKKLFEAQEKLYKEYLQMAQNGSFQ
inactive: [1] -0.026 | [2] 0.014 | [3] 0.007 | [4] 0.035 | [5] 0.03

CCAR2 (UniProt Q8N163)
inactive: [1] 0.001 | [2] 0.005 | [3] -0.007 | [4] 0.003 | [5] 0.004

ATP6V1B1 (UniProt P15313)
inactive: [1] 0.023 | [2] 0.004 | [3] 0.004 | [4] -0.023 | [5] -0.157

CDC25C (UniProt P30307)
Sequence of UniProt P30307 (P30307 whole entry, looked up): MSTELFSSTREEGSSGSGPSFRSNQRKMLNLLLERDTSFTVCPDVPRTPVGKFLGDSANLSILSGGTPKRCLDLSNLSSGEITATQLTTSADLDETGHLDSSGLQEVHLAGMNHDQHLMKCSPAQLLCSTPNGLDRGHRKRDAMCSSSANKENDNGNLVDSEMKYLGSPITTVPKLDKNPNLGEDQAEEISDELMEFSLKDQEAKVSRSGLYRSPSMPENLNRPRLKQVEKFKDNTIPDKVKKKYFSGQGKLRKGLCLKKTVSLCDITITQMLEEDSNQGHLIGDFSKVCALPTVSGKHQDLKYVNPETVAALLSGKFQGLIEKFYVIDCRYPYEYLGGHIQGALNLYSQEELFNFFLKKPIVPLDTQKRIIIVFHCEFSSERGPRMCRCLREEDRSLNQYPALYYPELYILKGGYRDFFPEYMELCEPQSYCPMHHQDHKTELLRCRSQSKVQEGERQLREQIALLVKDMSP
inactive: [1] 0.018 | [2] -0.011 | [3] 0.023 | [4] 0.07 | [5] 0.027

AUH (UniProt Q13825)
inactive: [1] 0.034 | [2] 0 | [3] 0.129 | [4] -0.112 | [5] -0.009

CCNK isoform 4 (UniProt O75909)
Sequence of UniProt O75909 (O75909 whole entry, looked up): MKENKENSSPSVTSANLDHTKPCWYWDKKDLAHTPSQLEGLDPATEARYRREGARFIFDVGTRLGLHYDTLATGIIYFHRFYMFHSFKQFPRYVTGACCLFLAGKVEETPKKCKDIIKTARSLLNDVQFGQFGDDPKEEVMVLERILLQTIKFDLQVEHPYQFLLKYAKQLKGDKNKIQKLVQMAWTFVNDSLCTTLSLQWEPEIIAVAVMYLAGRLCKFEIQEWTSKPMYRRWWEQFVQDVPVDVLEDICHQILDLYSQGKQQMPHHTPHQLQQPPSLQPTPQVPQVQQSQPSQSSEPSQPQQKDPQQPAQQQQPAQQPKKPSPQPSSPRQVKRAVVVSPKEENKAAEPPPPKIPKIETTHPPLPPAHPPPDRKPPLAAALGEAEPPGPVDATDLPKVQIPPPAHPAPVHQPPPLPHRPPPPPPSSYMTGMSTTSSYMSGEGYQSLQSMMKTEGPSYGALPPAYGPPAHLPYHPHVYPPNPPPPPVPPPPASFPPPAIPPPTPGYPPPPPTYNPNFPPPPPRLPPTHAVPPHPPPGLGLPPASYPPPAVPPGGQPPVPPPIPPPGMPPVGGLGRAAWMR
inactive: [1] -0.018 | [2] -0.045 | [3] -0.026 | [4] -0.047 | [5] -0.175

CCDC47 (UniProt Q96A33)
Sequence of UniProt Q96A33 (Q96A33 whole entry, looked up): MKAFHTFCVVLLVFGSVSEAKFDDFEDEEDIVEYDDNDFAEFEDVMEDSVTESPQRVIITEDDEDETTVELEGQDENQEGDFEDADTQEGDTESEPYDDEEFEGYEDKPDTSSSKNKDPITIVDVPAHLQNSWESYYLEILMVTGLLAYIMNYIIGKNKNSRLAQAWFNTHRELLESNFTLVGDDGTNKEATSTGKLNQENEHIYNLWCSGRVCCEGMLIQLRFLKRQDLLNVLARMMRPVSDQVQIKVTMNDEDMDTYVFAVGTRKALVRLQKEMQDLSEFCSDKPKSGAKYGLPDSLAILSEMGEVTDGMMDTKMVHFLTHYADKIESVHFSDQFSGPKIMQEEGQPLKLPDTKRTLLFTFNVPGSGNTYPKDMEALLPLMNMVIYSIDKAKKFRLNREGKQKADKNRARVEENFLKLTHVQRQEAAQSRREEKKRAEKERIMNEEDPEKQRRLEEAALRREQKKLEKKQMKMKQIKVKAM
inactive: [1] -0.043 | [2] 0.005 | [3] 0.022 | [4] 0.017 | [5] 0.018

CDK8 (UniProt P49336)
inactive: [1] -0.05 | [2] -0.108 | [3] 0.202 | [4] 0.017 | [5] -0.045

CCNY (UniProt Q8ND76)
inactive: [1] -0.04 | [2] 0.048 | [3] -0.104 | [4] -0.064 | [5] -0.028

CEP152 (UniProt O94986)
inactive: [1] 0.024 | [2] -0.236 | [3] 0.01 | [4] 0.008 | [5] -0.028

CBR1 (UniProt P16152)
inactive: [1] 0.03 | [2] -0.004 | [3] 0.013 | [4] -0.021 | [5] -0.056

CDC7 (UniProt O00311)
Sequence of UniProt O00311 (O00311 whole entry, looked up): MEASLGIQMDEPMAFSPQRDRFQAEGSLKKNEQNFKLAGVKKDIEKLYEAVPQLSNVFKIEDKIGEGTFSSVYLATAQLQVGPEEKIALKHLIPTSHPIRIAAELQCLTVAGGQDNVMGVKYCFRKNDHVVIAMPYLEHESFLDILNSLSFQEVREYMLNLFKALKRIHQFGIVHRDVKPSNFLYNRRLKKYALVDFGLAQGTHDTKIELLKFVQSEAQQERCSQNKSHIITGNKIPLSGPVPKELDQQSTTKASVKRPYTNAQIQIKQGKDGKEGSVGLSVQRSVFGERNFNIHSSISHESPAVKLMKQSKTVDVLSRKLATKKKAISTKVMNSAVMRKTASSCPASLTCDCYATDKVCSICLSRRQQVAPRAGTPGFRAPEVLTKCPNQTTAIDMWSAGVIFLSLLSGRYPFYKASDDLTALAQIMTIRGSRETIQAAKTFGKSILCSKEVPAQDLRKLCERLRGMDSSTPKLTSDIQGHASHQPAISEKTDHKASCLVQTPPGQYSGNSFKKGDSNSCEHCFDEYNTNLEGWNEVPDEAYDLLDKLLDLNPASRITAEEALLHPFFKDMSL
inactive: [1] -0.063 | [2] 0.084 | [3] 0.019 | [4] 0.003 | [5] 0.008

CAMKK2 (UniProt Q96RR4)
Sequence of UniProt Q96RR4 (Q96RR4 whole entry, looked up): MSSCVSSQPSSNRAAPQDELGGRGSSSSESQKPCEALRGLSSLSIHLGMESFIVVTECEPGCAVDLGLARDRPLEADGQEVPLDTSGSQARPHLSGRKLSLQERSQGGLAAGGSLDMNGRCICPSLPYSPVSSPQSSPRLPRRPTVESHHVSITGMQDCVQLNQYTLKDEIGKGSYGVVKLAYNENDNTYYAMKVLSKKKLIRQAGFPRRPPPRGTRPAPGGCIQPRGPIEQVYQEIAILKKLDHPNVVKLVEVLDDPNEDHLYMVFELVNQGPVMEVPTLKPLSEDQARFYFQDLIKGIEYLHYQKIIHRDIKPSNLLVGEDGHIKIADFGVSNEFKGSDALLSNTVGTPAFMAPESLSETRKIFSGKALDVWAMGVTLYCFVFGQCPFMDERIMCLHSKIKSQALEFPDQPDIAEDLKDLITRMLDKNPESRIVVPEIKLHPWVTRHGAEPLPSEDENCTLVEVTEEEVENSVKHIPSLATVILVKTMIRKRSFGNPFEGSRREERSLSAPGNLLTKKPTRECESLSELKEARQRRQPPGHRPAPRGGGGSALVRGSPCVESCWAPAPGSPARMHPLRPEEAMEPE
inactive: [1] 0.002 | [2] -0.047 | [3] 0.072 | [4] 0.051 | [5] -0.013

BUB1B isoform 3 (UniProt O60566)
inactive: [1] -0.013 | [2] -0.005 | [3] 0.027 | [4] -0.003 | [5] 0.02

BLM (UniProt P54132)
Sequence of UniProt P54132 (P54132 whole entry, looked up): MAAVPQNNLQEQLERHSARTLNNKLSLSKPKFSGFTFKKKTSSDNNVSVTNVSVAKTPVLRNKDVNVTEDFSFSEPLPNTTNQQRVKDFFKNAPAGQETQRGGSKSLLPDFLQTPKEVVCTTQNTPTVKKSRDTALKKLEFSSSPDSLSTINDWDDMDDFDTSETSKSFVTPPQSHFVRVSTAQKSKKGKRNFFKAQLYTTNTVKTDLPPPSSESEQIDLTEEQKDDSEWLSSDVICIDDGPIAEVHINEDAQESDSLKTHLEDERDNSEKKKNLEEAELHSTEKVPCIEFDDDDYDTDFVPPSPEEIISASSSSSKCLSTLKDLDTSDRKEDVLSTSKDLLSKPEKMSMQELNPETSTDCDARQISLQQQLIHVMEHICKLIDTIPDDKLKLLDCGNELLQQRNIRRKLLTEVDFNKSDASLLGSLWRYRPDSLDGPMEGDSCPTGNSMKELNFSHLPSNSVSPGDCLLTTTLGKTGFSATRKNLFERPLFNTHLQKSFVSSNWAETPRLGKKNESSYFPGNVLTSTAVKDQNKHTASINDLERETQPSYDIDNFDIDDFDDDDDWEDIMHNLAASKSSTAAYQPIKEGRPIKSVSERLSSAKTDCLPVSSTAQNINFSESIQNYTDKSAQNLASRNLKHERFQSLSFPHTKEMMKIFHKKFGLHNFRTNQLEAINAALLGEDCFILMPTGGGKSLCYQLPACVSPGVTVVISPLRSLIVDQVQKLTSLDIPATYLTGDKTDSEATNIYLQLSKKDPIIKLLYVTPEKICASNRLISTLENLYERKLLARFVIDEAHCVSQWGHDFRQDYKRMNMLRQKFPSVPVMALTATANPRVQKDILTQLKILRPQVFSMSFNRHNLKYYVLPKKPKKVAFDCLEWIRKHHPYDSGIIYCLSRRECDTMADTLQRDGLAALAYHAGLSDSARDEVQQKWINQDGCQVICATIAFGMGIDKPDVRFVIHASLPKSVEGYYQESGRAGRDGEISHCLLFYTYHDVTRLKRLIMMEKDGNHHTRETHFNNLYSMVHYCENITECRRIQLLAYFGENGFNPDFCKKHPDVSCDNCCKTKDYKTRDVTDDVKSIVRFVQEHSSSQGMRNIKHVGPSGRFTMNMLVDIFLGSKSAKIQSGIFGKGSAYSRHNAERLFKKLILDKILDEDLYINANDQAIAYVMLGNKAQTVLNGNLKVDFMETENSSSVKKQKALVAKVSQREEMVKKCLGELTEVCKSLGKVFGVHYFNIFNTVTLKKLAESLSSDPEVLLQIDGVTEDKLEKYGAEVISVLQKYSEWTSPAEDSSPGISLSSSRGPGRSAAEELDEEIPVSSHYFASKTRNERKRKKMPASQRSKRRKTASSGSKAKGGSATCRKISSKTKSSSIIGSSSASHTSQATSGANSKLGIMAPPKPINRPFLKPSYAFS
inactive: [1] 0.059 | [2] 0.03 | [3] -0.005 | [4] -0.002 | [5] 0.114

BLOC1S6 (UniProt Q9UL45)
Sequence of UniProt Q9UL45 (Q9UL45 whole entry, looked up): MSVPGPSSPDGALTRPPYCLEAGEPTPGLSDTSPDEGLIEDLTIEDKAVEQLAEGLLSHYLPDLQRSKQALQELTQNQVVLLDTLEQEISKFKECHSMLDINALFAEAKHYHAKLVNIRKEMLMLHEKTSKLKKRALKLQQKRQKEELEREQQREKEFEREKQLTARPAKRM
inactive: [1] -0.078 | [2] 0.035 | [3] -0.04 | [4] -0.046 | [5] 0.021
